This experiment can be described thus: anthelmintic activity against nematode growth – whole organism, log2 fold change (AID 1259336).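 Note: growth scored by imaging after five days at 20 °C.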 The settings on record: C. elegans growth, anthelmintic screen; hits give low values.

Consider 39 compounds from PubChem BioAssay AID1259336 (Sattelle Laboratory, UCL Respiratory, Division of Medicine, …, 2017).

Molecules are shown by their SMILES. A number with no mark means an inactive call. The source made the active and inactive calls. Cut-off read from the data, not from the text of the source: active = log2 fold change growth below about -1.8; inactive = the rest.

As for `CC(C)(C(=O)Nc1ccc(F)cc1)n1cc(-c2ccccc2F)cn1`, the log2 fold change growth is 0.0447.

Consider `Cc1cc(=O)[nH]c(-n2nc(C)cc2C)n1`, for which the log2 fold change growth is 0.36.

As to `CC[C@H](CO)NCCN[C@H](CC)CO`, the log2 fold change growth is -0.0318.

`O=C(C1CCN(c2nnnn2-c2ccccc2)CC1)N1CCc2ccccc2C1`: the log2 fold change growth is -0.288.

`Cc1ccc(NC(=O)C[C@H]2COc3ccccc3O2)cc1Cl`: the log2 fold change growth was -0.476.

As to `CC[C@@H]([C@H](C)O)n1ncn(-c2ccc(N3CCN(c4ccc(OC[C@@H]5CO[C@@](Cn6cncn6)(c6ccc(F)cc6F)C5)cc4)CC3)cc2)c1=O`, the log2 fold change growth was -1.34.

For the compound `Cc1ccccc1CN1CCC(O)(c2ccc(Cl)c(C(F)(F)F)c2)CC1`, the log2 fold change growth is 0.151.

Take `O=C(c1ccco1)N(CCCn1ccnc1)c1nc2c(Cl)cccc2s1`: the log2 fold change growth was -2.18 (active).

As to `COc1cccc(OC)c1C(=O)Nc1ccc(Cl)c(-c2nc3ccccc3s2)c1`, the log2 fold change growth is -0.202.

For `Cc1cc(C(=O)Nc2cnn(Cc3ccc(Cl)cc3Cl)c2)no1`, the log2 fold change growth was 0.545.

Regarding `c1ccc(Oc2ccc(-c3cncc(-c4ccc5[nH]ccc5c4)n3)cc2)cc1`, the log2 fold change growth is -1.03.

As to `O=C1Nc2ccc(Br)cc2[C@@]12NCCc1c2[nH]c2ccccc12`, the log2 fold change growth is -0.19.

As to `O=[N+]([O-])c1cn2c(n1)OC[C@@H](OCc1ccc(OC(F)(F)F)cc1)C2`, the log2 fold change growth was -0.142.

For the compound `Cc1nc(-c2cccc(NCc3ccccc3)c2)[nH]c1C`, the log2 fold change growth was 0.123.

For `CCCCS(=O)(=O)Nc1ccc2cnn(C)c2c1`, the log2 fold change growth is 0.414.

`O=C(Cn1ccnc1[N+](=O)[O-])NCc1ccccc1`: the log2 fold change growth was 0.415.

Take `O=C(c1ccc(NCCO)cc1)C1C[C@H]1c1ccc(Cl)cc1` (some centres undefined): the log2 fold change growth is -0.319.

Turning to `COc1ccc2nc(C)cc(OCC(=O)NCc3ccccc3)c2c1`, the log2 fold change growth is 0.118.

Consider `COc1ccc(Oc2ccc([C@@H](C)N(C)c3ncc4c(N)nc(N)nc4n3)cc2)cc1`, for which the log2 fold change growth is 0.282.

Take `C[C@H]1CS(=O)(=O)CCN1/N=C/c1ccc([N+](=O)[O-])o1`: the log2 fold change growth is 0.236.

As to `Cc1ccc2[nH]c([C@H]3CCCNC3)c(-c3ccncc3)c2c1`, the log2 fold change growth was 0.649.

For `CC(C)(C)n1nc(Cc2ccc(F)c(Cl)c2)c2c(N)ncnc21`, the log2 fold change growth is -1.01.

Regarding `COc1ccc(O[C@@H](C)C(=O)Nc2ccc(Cl)cc2C)cc1`, the log2 fold change growth is 0.539.

Turning to `CC(=O)N(CCN(C(=O)c1ccc(F)cc1)c1ccccc1)c1ccccc1`, the log2 fold change growth is 0.382.

`CCc1ccc([C@@H]2C[C@H](C(F)(F)F)n3ncc(C(=O)NCc4ccc(OC)cc4)c3N2)cc1`: the log2 fold change growth is -1.82 (active).

For `Clc1ccc(Cl)c(CO[C@H]2CCCC[C@@H]2n2ccnc2)c1`, the log2 fold change growth is 0.0539.

Consider `CC(=O)NC[C@H]1CN(c2ccc(-c3ccc(CNCc4cn[nH]n4)cc3)c(F)c2)C(=O)O1`, for which the log2 fold change growth was 0.387.

With `O=C(C1CCN(c2nnc(-n3cccc3)s2)CC1)N1CCC(Cc2ccccc2)CC1`, the log2 fold change growth was 0.102.

For the compound `COc1ccc(C(=N)N)cc1-c1cn(-c2ccc(C(=N)N)cc2)nn1`, the log2 fold change growth was -0.0296.

`FC(F)(F)c1cc(NCCc2ccccc2)nc(-c2ccccn2)n1`: the log2 fold change growth was -0.968.

Take `CCOc1ccc2cc(-c3nn(CC4CCN(C)CC4)c4ncnc(N)c34)ccc2c1`: the log2 fold change growth was 0.151.

Take `O=C([C@@H](c1ccc(Cl)cc1)c1cccnc1)N1CCN(c2ccc(C(F)(F)F)cc2)CC1`: the log2 fold change growth is -0.994.

For `CO[C@H]1/C=C/O[C@@]2(C)Oc3c(C)c(O)c4c(O)c(c(/C=N/N5CCN(C)CC5)c(O)c4c3C2=O)NC(=O)/C(C)=C\C=C[C@H](C)[C@H](O)[C@@H](C)[C@@H](O)[C@@H](C)[C@H](OC(C)=O)[C@@H]1C`, the log2 fold change growth is 0.729.

Turning to `c1ccc(Oc2ccc(-c3cc(CN4CCOCC4)[nH]n3)cc2)cc1`, the log2 fold change growth was 0.284.

Take `Cc1ccc(-c2cc(C(=O)Nc3cccnc3)c3cc(Br)ccc3n2)cc1`: the log2 fold change growth was -0.0922.

Turning to `CC(C)(C)OC(=O)N1CCN(c2nccc(-c3ccc(-c4ccc(Cl)cc4)s3)n2)CC1`, the log2 fold change growth is 0.151.

Regarding `c1ccc(C[C@@H]2CN(c3nccc(Oc4ccc(-n5ccnc5)cc4)n3)CCN2)cc1`, the log2 fold change growth was 0.11.

`CCCCOC(=O)Nc1cc2[nH]c(C3CCCCC3)nc2cc1N1CCCC1`: the log2 fold change growth was -0.373.

For `Cc1ccc(C(=O)Nc2ccc(S(=O)(=O)O)c3cc(S(=O)(=O)O)cc(S(=O)(=O)O)c23)cc1NC(=O)c1cccc(NC(=O)Nc2cccc(C(=O)Nc3cc(C(=O)Nc4ccc(S(=O)(=O)O)c5cc(S(=O)(=O)O)cc(S(=O)(=O)O)c45)ccc3C)c2)c1`, the log2 fold change growth is 0.211.
